Experimental data published in PubChem BioAssay (NCATS).
“And” between values parts separate entries of the source, which are not always exact repeats. Identical values can stand only once. Inconclusive results are not listed. Some structures have more than one record in an assay (separate samples or runs), and their calls can disagree. The source made the active and inactive calls. Calls come from the whole dose curve; as a rule, active = well fitted curve in the direction sought with a large enough effect; inconclusive = small, poorly fitted or top-dose-only effect, or another doubt; inactive = no such curve, though single readings can be large; an effect the other way counts as inactive or inconclusive.

Tests used:
[1] = Viability qHTS for spleen associated tyrosine kinase inhibitor (SYKi) naive MV4-11 cells (AID 1963823); note: nearly all actives have a fitted effect of over 40% in size
Summary of the method: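 Cells: MV4-11, SYK inhibitor naive, 500 per well. Treatment: library compounds, 72 hr, 37 C, 5% CO2. Read-out: CellTiter-Glo luminescence after 10 min RT.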

[2] = Viability qHTS for spleen associated tyrosine kinase inhibitor (SYKi) drug resistant MV4-11 cells (AID 1963824); note: nearly all actives have a fitted effect of over 35% in size
Summary of the method: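 SYK inhibitor-resistant MV4-11 AML cells, 500 per well, added to predispensed compounds and incubated 72 hr at 37 C, 5% CO2. Viability measured by CellTiter-Glo luminescence after 10 min at room temperature.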

[3] = Quantitative highthroughput screen to assess conditional lethalithy of NOMO1 cells grown in RPMI1640 with untreated serum (RPMI+s) (AID 1963876); note: nearly all actives have a fitted effect of over 35% in size;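 for Viability: 100% = DMSO wells and 0% = empty wells without cells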
Summary of the method: (§1)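 Each medium arm—HPLM with 10% dialyzed FBS, or RPMI1640 with 5 mM glucose and 10% untreated or dialyzed FBS—was screened against an 11-point, 3-fold compound titration for 48 h at 37 °C, with CellTiter-Glo luminescence as endpoint.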

[4] = Quantitative highthroughput screen to assess conditional lethalithy of NOMO1 cells grown in RPMI1640 with dialyzed fetal bovine serum (RPMI+ds) (AID 1963877); note: nearly all actives have a fitted effect of over 30% in size;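 for Viability: series mostly up to about 46 µM; 100% = DMSO control wells and 0% = empty wells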
Summary of the method: as §1

[5] = Quantitative highthroughput screen to assess conditional lethalithy of NOMO1 cells grown in Human Plasma-Like Medium with dialyzed fetal bovine serum (HPLM+ds) (AID 1963878); note: nearly all actives have a fitted effect of over 35% in size;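 for Viability: 100% = DMSO wells and 0% = empty wells on each plate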
Summary of the method: as §1

[6] = Cellular viability qHTS for adrenocortical cancer (ACC) cell line SW-13 (AID 1963989); settings: SW-13 ACC cells viability, CellTiter-Glo, 48 h; activity (max response): stronger effect = lower value; note: nearly all actives have a fitted effect of over 65% in size;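 for activity (max response): cells grown in serum-free medium with ITS supplement; % is set by controls: 0 for no effect and ±100 for the full control effect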
Summary of the method: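 SW-13 cells in ITS-supplemented serum-free DMEM were plated overnight, then exposed for 48 h at 37C to compound titrations (up to 46 uM final). Viability was read by CellTiter-Glo luminescence; four-parameter logistic fits gave IC50 and efficacy.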

[7] = Cellular viability qHTS for adrenocortical cancer (ACC) cell line NCI-H295R (AID 1963990); note: nearly all actives have a fitted effect of over 60% in size
Summary of the method: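 Luminescent ATP read-out (CellTiter-Glo, 20 min RT) after 48 h drug exposure of NCI-H295R cells; a titration up to 46 uM final. Data normalized to doxorubicin (100% inhibition) and DMSO (0%); 4-parameter fit gives IC50, max response.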

[8] = Quantitative highthroughput screen to assess conditional lethalithy of P12 Ichikawa cells grown in Human Plasma-Like Medium with dialyzed fetal bovine serum (HPLM+ds) (AID 1963879); settings: Potency: viability; note: nearly all actives have a fitted effect of over 35% in size; for Viability: series mostly up to about 46 µM
Summary of the method: as §1

[9] = Quantitative highthroughput screen to assess conditional lethalithy of P12 Ichikawa cells grown in RPMI1640 with dialyzed fetal bovine serum (RPMI+ds) (AID 1963880); settings: Potency: P12-Ichikawa viability; note: nearly all actives have a fitted effect of over 35% in size;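 for Viability: 100% = DMSO wells and 0% = empty wells on each plate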
Summary of the method: as §1

[10] = Quantitative highthroughput screen to assess conditional lethalithy of P12 Ichikawa cells grown in RPMI1640 with untreated serum (RPMI+s) (AID 1963881); settings: Potency: viability; note: nearly all actives have a fitted effect of over 35% in size;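 for Viability: series mostly up to about 46 µM; 100% = DMSO wells and 0% = empty wells without cells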
Summary of the method: as §1

[11] = Quantitative highthroughput screen to assess conditional lethalithy of SEM cells grown in RPMI1640 with unreated serum (RPMI+s) (AID 1963883); note: nearly all actives have a fitted effect of over 35% in size;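 for Viability: 100% = DMSO wells and 0% = empty wells without cells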
Summary of the method: as §1

[12] = Quantitative highthroughput screen to assess conditional lethalithy of SEM cells grown in Human Plasma-Like Medium with dialyzed fetal bovine serum (HPLM+ds) (AID 1963882); note: nearly all actives have a fitted effect of over 35% in size; for Viability: series mostly up to about 46 µM
Summary of the method: as §1

[13] = Quantitative highthroughput screen to assess conditional lethalithy of SEM cells grown in RPMI1640 with dialyzed fetal bovine serum (RPMI+ds) (AID 1963884); note: nearly all actives have a fitted effect of over 35% in size;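 for Viability: series mostly up to about 46 µM; 100% = DMSO control wells and 0% = empty wells without cells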
Summary of the method: as §1
Potency is the fitted concentration of half-maximal effect.

SMILES	Potency [1]	Potency [2]	Potency [3]	Potency [4]	Potency [5]	activity (max response) [6]	Potency [7]	Potency [8]	Potency [9]	Potency [10]	Potency [11]	Potency [12]	Potency [13]	Potency [6]
CCCc1nn(C)c2c(=O)[nH]c(-c3cc(S(=O)(=O)N4CCN(C)CC4)ccc3OCC)nc12	inactive	18.6 µM (active)	inactive	inactive	inactive	1.97% (inactive) and 1.26% (inactive)	inactive							
O=c1cc(N2CCOCC2)oc2c(-c3ccccc3)cccc12	5.9 µM (active)	inactive and 9.34 µM (active)	inactive	inactive			inactive	inactive	inactive	inactive	inactive			
COc1c(C)cnc(Cn2cnc3c(Cl)nc(N)nc32)c1C	0.132 µM (active)	0.235 µM (active)	0.743 µM (active)	0.662 µM (active)	0.662 µM (active)		1.78 µM (active)				0.264 µM (active)	0.372 µM (active)	0.296 µM (active)	2 µM (active)
C[C@@H](NCc1cc2ccccc2[nH]1)c1cccc2ccccc12	6.61 µM (active)	7.42 µM (active)	inactive	inactive			12.6 µM (active)	inactive	inactive	inactive				25.1 µM (active)
O=C(c1ccc(F)cc1)N1CCC[C@H](c2nc(-c3ccc(F)cc3)no2)C1	20.9 µM (active)	11.8 µM (active)	inactive	inactive	inactive	-11.7% (inactive)	inactive				inactive	inactive	inactive	
O=C1CCCC2=C1C(c1[nH]ncc1Cl)N=C(Nc1nc3ccccc3o1)N2 (centres undefined)	8.33 µM (active)	14.6 µM (active) and 13.2 µM (active)	inactive	inactive	18.7 µM (active)	-9.4% (inactive)	inactive					inactive		
NC(=O)Nc1cc(-c2cccc(F)c2)sc1C(=O)N[C@H]1CCCNC1	inactive	inactive	1.05 µM (active)	0.59 µM (active)			0.794 µM (active)	1.87 µM (active)	1.18 µM (active)	1.18 µM (active)	0.0074 µM (active)			1.78 µM (active)
CN1CCN(c2ccc(C(=O)Nc3n[nH]c4ccc(Cc5cc(F)cc(F)c5)cc34)c(NC3CCOCC3)c2)CC1	209 nM (active) and 164 nM (active)	326 nM (active) and 372 nM (active) and 411 nM (active)	26.3 µM (active)	20.9 µM (active)			7.08 µM (active)	23.4 µM (active)	18.6 µM (active)	23.4 µM (active)		4.17 µM (active)	3.71 µM (active)	3.16 µM (active)
Nc1[nH]nc2nnc(-c3c(-c4ccccc4)nn4ccccc34)cc12	9.2 µM (active)	16.4 µM (active)	1.48 µM (active)	2.64 µM (active)		-4.73% (inactive)	inactive	8.33 µM (active)	13.2 µM (active)	7.43 µM (active)	23.5 µM (active)	23.5 µM (active)		
CON(C)C(=O)N1N=C(c2cc(F)ccc2F)S[C@@]1(CCCN)c1ccccc1	0.0092 µM (active)	10.3 nM (active) and 3.3 nM (active)	0.0209 µM (active)	0.0234 µM (active)			0.0562 µM (active)	0.0263 µM (active)	0.0331 µM (active)	0.0209 µM (active)	0.0117 µM (active)			0.0141 µM (active)
O=C(O)C1=CC(O)C(O)[C@H](O)C1 (some centres undefined)	inactive	inactive	inactive	inactive		-8.83% (inactive)	inactive				inactive	inactive	inactive	
c1cc(-c2cnn3cc(-c4ccc(OCCN5CCCCC5)cc4)cnc23)ccn1	0.0206 µM (active)	20.6 nM (active) and 20.9 nM (active)	inactive	inactive			12.6 µM (active)		inactive		inactive	inactive	inactive	11.2 µM (active)
CCN1CCN(CC(=O)Nc2ccc(-c3cccc4c(=O)cc(N5CCOCC5)oc34)c3sc4ccccc4c23)CC1	422 nM (active) and 407 nM (active)	422 nM (active) and 723 nM (active)	4.18 µM (active)	3.72 µM (active)			7.15 µM (active)	inactive			1.05 µM (active)		1.32 µM (active)	
NC(=O)c1cccc2[nH]c(-c3ccc([C@H]4CCCN4)cc3F)nc12	20.6 µM (active)	16.6 µM (active)	inactive	18.7 µM (active)		-3% (inactive)	8.91 µM (active)				3.72 µM (active)		2.64 µM (active)	
COc1cc(C(C)C)c2c(c1)S(=O)(=O)N(COc1cc(=O)n3cccc(OCCN4CCCCC4)c3n1)C2=O	20.9 µM (active)	11.8 µM (active)	inactive	inactive			17.8 µM (active)			inactive	inactive	inactive	inactive	
O=C(O)CCNc1cc(N2CCc3ccccc3CC2)nc(-c2ccccn2)n1	inactive	inactive	inactive	inactive		0.209% (inactive)	inactive	inactive			inactive	inactive	inactive	
